# Unmarked numbers belong to inactive results. Inconclusive results are not listed. Calls of active or inactive are those of the source. Calls come from the whole dose curve.
# Molecular target: Acetylcholinesterase (Homo sapiens) (UniProt P22303)
# Experiment: Acetylcholinesterase (AChE) small molecule antagonists: colormetric cell-based qHTS assay (AID 1347395); note: nearly all actives have a fitted effect of over 30% in size
# Details: SH-SY5Y cells AChE activity, colorimetric (Ellman); series mostly up to 115 µM; activity, negative = inhibition: at the top concentration
# How it was run: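 After overnight attachment at 37 C, SH-SY5Y cells get 30 min compound exposure; detection cocktail (acetylthiocholine, DTNB) then incubates 90 min at 37 C, and absorbance reflects AChE-generated thiocholine.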
# % is set by controls: 0 for no effect and ±100 for the full control effect.
# Acetylcholinesterase (Homo sapiens), sequence (P22303 whole entry, looked up): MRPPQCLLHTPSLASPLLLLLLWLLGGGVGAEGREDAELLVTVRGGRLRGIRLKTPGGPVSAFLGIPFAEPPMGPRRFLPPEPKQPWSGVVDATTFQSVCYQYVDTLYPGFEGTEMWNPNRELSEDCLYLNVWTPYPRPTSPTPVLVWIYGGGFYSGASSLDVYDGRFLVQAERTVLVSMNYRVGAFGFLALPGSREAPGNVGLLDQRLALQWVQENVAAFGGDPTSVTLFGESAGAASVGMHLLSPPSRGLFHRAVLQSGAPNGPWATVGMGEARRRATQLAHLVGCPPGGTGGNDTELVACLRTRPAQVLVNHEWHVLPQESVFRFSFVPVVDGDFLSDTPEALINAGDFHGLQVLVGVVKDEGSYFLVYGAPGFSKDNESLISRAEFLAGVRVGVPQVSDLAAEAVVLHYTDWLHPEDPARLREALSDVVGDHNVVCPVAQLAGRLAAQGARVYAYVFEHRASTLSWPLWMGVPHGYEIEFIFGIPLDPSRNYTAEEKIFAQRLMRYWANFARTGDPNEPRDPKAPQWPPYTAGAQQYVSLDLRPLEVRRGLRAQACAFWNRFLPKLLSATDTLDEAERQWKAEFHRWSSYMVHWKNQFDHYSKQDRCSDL
Structure (SMILES),Potency,"activity, negative = inhibition"
CCCCCC1=CCCC1=O,inactive,
O=C(Cl)c1ccc(Cl)cc1Cl,,-14.5%
O=C(O)c1cccc(C(=O)O)c1,inactive,
COc1ccc2cc1Oc1cc3c(cc1OC)CC[N+](C)(C)[C@H]3Cc1ccc(cc1)Oc1c(OC)c(OC)cc3c1[C@@H](C2)[N+](C)(C)CC3,,-3.33% [at 52.9 µM]
CC/C=C\CCOC(C)OCC (stereo not given),,0.546% [at 52.9 µM]
Cc1cc(CCCOc2c(C)cc(-c3noc(C(F)(F)F)n3)cc2C)on1,,-4.37% [at 52.9 µM]
C[C@]12CCC(=O)C=C1CC[C@@H]1[C@@H]2C(=O)C[C@@]2(C)[C@H]1CC[C@]2(O)C(=O)CO,inactive,
CC(O)C(CO)C(C)O (stereo not given),,0.735%
CSCC[C@H](NC(=O)[C@H](Cc1c[nH]c2ccccc12)NC(=O)CCNC(=O)OC(C)(C)C)C(=O)N[C@@H](CC(=O)O)C(=O)N[C@@H](Cc1ccccc1)C(N)=O,,-3.03% [at 52.9 µM]
CCc1cccc2c(CCO)c[nH]c12,,0.252% [at 52.9 µM]
CC(C)(CO)C(O)C(=O)NCCCO (stereo not given),,-2.93%
CC(=O)Nc1ccccc1,inactive,
Cc1cc(Cc2cc(C)cc(C(C)(C)C)c2O)c(O)c(C(C)(C)C)c1,inactive,
C[Si]1(C)O[Si](C)(C)O[Si](C)(C)O[Si](C)(C)O[Si](C)(C)O1,,-2.02%
CC(C)(C)c1cccc(C(C)(C)C)c1O,inactive,
OCCCCCCCCCCCCBr,,-0.683%
NS(=O)(=O)c1ccccc1OC(F)(F)F,,-0.454%
O=C(c1ccc(O)cc1)c1ccc(O)c(O)c1O,,5.16%
CC(=O)C(=O)O,inactive,
CS(=O)(=O)c1ccc(Cl)cc1,inactive,

Structure (SMILES),Potency,"activity, negative = inhibition"
CC(C)CC=O,,2.3%
CCCCC(CC)COC(=O)c1ccc(N(C)C)cc1 (stereo not given),inactive,
CCCCCCCOC(=O)CCC,,-0.678%
CCCCCC[C@@H](CCC)C(=O)O,,0.44% [at 52.9 µM]
O=C(Cl)c1ccc(C(=O)Cl)cc1,inactive,
CC(C)CCOC(=O)/C=C/c1ccccc1,,3.31%
C=C(C)C(=O)OCCCCCCCC(C)C,,3.22%
CCCCCCCCCOS(=O)(=O)O,,2.23%
CCOC(=O)Cn1c(=O)sc2cccc(Cl)c21,,-12.8%
C/C=C(\C)C(C)=O,,-3.94%
CCCCCC(C)N (stereo not given),,-0.402% [at 52.9 µM]
COc1cccc(OC)c1C(=O)N[C@@H]1C(=O)N2[C@@H]1SC(C)(C)[C@@H]2C(=O)O,,-0.168% [at 52.9 µM]
CCCCCCCCn1sc(Cl)c(Cl)c1=O,,-7.14%
O=C(c1ccccc1)c1cccc(O)c1,,0.587%
C[C@H]1[C@H]2CC[C@H]3[C@@H]4CC=C5C[C@@H](N(C)C)CC[C@]5(C)[C@H]4CC[C@]23CN1C,,0.0881% [at 52.9 µM]
OCc1ccccc1O,,-2.78% [at 52.9 µM]
CCc1cccc(C)c1N(C(=O)CS(=O)(=O)O)C(C)COC (stereo not given),,0.798%
CC(=O)NNC(C)=O,,2.9%
NC(=O)OCC(COC(N)=O)c1ccccc1,inactive,
O=C(O)c1cc(=O)c2c(OCC(O)COc3cccc4oc(C(=O)O)cc(=O)c34)cccc2o1,inactive,

# Molecular target: Acetylcholinesterase (Homo sapiens) (UniProt P22303)
# Experiment: Acetylcholinesterase (AChE) small molecule antagonists: enzyme-based qHTS assay (AID 1347397); note: nearly all actives have a fitted effect of over 55% in size
# Details: Potency: AChE enzyme activity inhibition; outcome: AChE enzyme activity inhibition; series mostly up to 115 µM; activity change, negative = inhibition: at the top concentration
# How it was run: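 Colorimetric DTNB readout of acetylthiocholine hydrolysis, 10 min at room temperature, after 30 min room-temperature exposure of 50 mU/mL recombinant human enzyme to compound; DMSO vehicle control.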
Structure (SMILES),"activity change, negative = inhibition",Potency
CCCCCC1=CCCC1=O,-1.24%,
O=C(Cl)c1ccc(Cl)cc1Cl,-0.382%,
O=C(O)c1cccc(C(=O)O)c1,,inactive
COc1ccc2cc1Oc1cc3c(cc1OC)CC[N+](C)(C)[C@H]3Cc1ccc(cc1)Oc1c(OC)c(OC)cc3c1[C@@H](C2)[N+](C)(C)CC3,-1.64% [at 53 µM],
CC/C=C\CCOC(C)OCC (stereo not given),-0.344% [at 53 µM],
Cc1cc(CCCOc2c(C)cc(-c3noc(C(F)(F)F)n3)cc2C)on1,-0.485% [at 53 µM],
C[C@]12CCC(=O)C=C1CC[C@@H]1[C@@H]2C(=O)C[C@@]2(C)[C@H]1CC[C@]2(O)C(=O)CO,,inactive
CC(O)C(CO)C(C)O (stereo not given),-1.41%,
CSCC[C@H](NC(=O)[C@H](Cc1c[nH]c2ccccc12)NC(=O)CCNC(=O)OC(C)(C)C)C(=O)N[C@@H](CC(=O)O)C(=O)N[C@@H](Cc1ccccc1)C(N)=O,-0.284% [at 53 µM],
CCc1cccc2c(CCO)c[nH]c12,0.945% [at 53 µM],
CC(C)(CO)C(O)C(=O)NCCCO (stereo not given),-1.65%,
CC(=O)Nc1ccccc1,,inactive
Cc1cc(Cc2cc(C)cc(C(C)(C)C)c2O)c(O)c(C(C)(C)C)c1,,inactive
C[Si]1(C)O[Si](C)(C)O[Si](C)(C)O[Si](C)(C)O[Si](C)(C)O1,0.145%,
CC(C)(C)c1cccc(C(C)(C)C)c1O,,inactive
OCCCCCCCCCCCCBr,1.64%,
NS(=O)(=O)c1ccccc1OC(F)(F)F,0.516%,
O=C(c1ccc(O)cc1)c1ccc(O)c(O)c1O,-7.95%,
CC(=O)C(=O)O,,inactive
CS(=O)(=O)c1ccc(Cl)cc1,,inactive

Structure (SMILES),"activity change, negative = inhibition",Potency
CC(C)CC=O,-0.281%,
CCCCC(CC)COC(=O)c1ccc(N(C)C)cc1 (stereo not given),,inactive
CCCCCCCOC(=O)CCC,-0.734%,
CCCCCC[C@@H](CCC)C(=O)O,-0.243% [at 53 µM],
O=C(Cl)c1ccc(C(=O)Cl)cc1,,inactive
CC(C)CCOC(=O)/C=C/c1ccccc1,1.2%,
C=C(C)C(=O)OCCCCCCCC(C)C,0.821%,
CCCCCCCCCOS(=O)(=O)O,-0.526%,
CCOC(=O)Cn1c(=O)sc2cccc(Cl)c21,0.547%,
C/C=C(\C)C(C)=O,1.21%,
CCCCCC(C)N (stereo not given),-0.405% [at 53 µM],
COc1cccc(OC)c1C(=O)N[C@@H]1C(=O)N2[C@@H]1SC(C)(C)[C@@H]2C(=O)O,0% [at 53 µM],
CCCCCCCCn1sc(Cl)c(Cl)c1=O,-5.06%,
O=C(c1ccccc1)c1cccc(O)c1,0.818%,
C[C@H]1[C@H]2CC[C@H]3[C@@H]4CC=C5C[C@@H](N(C)C)CC[C@]5(C)[C@H]4CC[C@]23CN1C,0.831% [at 53 µM],
OCc1ccccc1O,0.275% [at 53 µM],
CCc1cccc(C)c1N(C(=O)CS(=O)(=O)O)C(C)COC (stereo not given),0.954%,
CC(=O)NNC(C)=O,0.262%,
NC(=O)OCC(COC(N)=O)c1ccccc1,,inactive
O=C(O)c1cc(=O)c2c(OCC(O)COc3cccc4oc(C(=O)O)cc(=O)c34)cccc2o1,,inactive

# — PubChem BioAssay (Tox21)
